Reference: PubChem BioAssay AID488 (PCMD, 2006)
Screen size: about 62,000 compounds; about 40 (0.06%) were called active. The sample holds actives, similar compounds and a random draw of the others, so the mix is not that of the screen. No stated cut-off is given here; in the data, active means inhibition above about 22% (passing the limit was not always enough); inconclusive means no clear call, values can overlap the other calls.

target: Cathepsin B (Homo sapiens) (UniProt P07858); test: human cathepsin B blockade, pooled library – biochemical, compound mixtures, AMC fluorescence, primary screen (AID 488); conditions: Purified cathepsin B, AMC dipeptide fluorescence, stronger effect = higher value,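 ten-compound pools at 5 µM per compound and 50 µM total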;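 further: 0% = enzyme without compound and 100% = no enzyme blank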

inhibition, inactive:
Cc1cc(C)nc(-n2nc(C)cc2NC(=O)c2ccc(Br)o2)n1 6.29%, C/C(Cl)=C\Cn1c(Nc2cccc(C)c2)nc2c1c(=O)n(C)c(=O)n2C 5.3%, Cc1cc(/C=N/n2cnnc2)c(C)n1-c1ccc2ncccc2c1 0.4%, COCCCN(C(=O)Cn1ncc2c(=O)oc3ccc(C)cc3c21)C(C)c1ccncc1 (stereo not drawn) 1.95%, O=C(NCc1ccco1)c1cc(-c2cccnc2)nc2ccc(Cl)cc12 -4.83%, COc1ccc(NC(=O)Nc2cccc3cccnc23)cc1 3.29%, O=C(CC1Nc2ccccc2NC1=O)Nc1ccccc1 (stereo not drawn) 2.4%, Cc1ccc(-c2noc(-c3ccccc3C(=O)NCC3CCCO3)n2)cc1 (stereo not drawn) -4.67%, CCOc1ccc2[nH]c(=O)c(CN(Cc3nnnn3Cc3ccccc3)CC3CCCO3)cc2c1 (stereo not drawn) 3.02%, CC(=O)c1cc(-c2ccccc2)[nH]c1N1CCCC1 2.3%, Cn1c2ccccc2c2c(C(=O)N3CCN(c4ccc(F)cc4)CC3)cn(C3CCCC3)c(=O)c21 4.51%, CC(C)c1ccc(-c2nn[nH]n2)cc1 4.54%, CS(=O)(=O)c1ccc2nc(NC(=O)C3C4C=CC(C4)C3C(=O)O)sc2c1 (stereo not drawn) 0.27%, COc1ccc(S(=O)(=O)N2CCCCC2)cc1Br 2.55%, CSCCC(NC(=O)c1ccc(=O)n(C)n1)c1nc2ccccc2[nH]1 (stereo not drawn) -2.06%, N#Cc1cccc(NC(=O)CCC2CCCC2)c1 0.985%, CCOC(=O)Cc1csc(NC(=O)CN(C)S(=O)(=O)c2ccc3c(c2)CCC(=O)N3)n1 3.69%, COc1ccc(CCN2CNc3c(c(=O)n(C)c(=O)n3C)C2)cc1OC 0.085%, N#CCCn1ncc2ccccc21 -3.63%, O=C(/C=N/O)Nc1ccccc1 3.15%, O=C(Cn1c(-c2cncs2)nc2ccccc21)NC1CCCC1 1.92%, C=CCn1c(SCc2csc(C)n2)nc2scc(-c3ccc(C)o3)c2c1=O 5.42%, CCCC(=O)N1c2ccccc2NC2=C(C(=O)CCC2)C1c1ccc(F)cc1 (stereo not drawn) 4.79%, CC(C)C(c1nnnn1Cc1ccccc1)N1CCC(C(N)=O)CC1 (stereo not drawn) -1.51%, CCC1CCCCN1CCNC(=O)c1[nH]c(C)c(C(C)=O)c1C (stereo not drawn) 4.44%, COc1cccc(C(CC(=O)NCCN2CCOCC2)NS(=O)(=O)c2ccc(C)cc2)c1OC (stereo not drawn) -2.29%, COc1ccccc1C(=O)C(O)c1ccccc1OC (stereo not drawn) 1.43%, CC1CCCN(Cc2nc3c(c(=O)n(C)c(=O)n3C)n2Cc2cccc3ccccc23)C1 (stereo not drawn) 1.14%, CCCCNC(=O)c1ccccc1NC(=O)c1ccccc1N(C)S(C)(=O)=O 7.15%, O=C(OCc1ccccc1F)c1ccc2c(c1)OCCO2 8.22%, CC1Cc2cc(/C(O)=C3\C(=O)C(=O)N(CCN4CCOCC4)C3c3ccccc3F)ccc2O1 (stereo not drawn) 3.23%, CCCNc1ncnc2sc(C)c(C)c12 2.56%, COc1ccc(OC)c(C(=O)CSc2nnc(-c3cccs3)o2)c1 -2.44%, CCC1Oc2ccc(Cl)cc2N(CC(=O)O)C1=O (stereo not drawn) 4.82%, COC(=O)c1cc(C(=O)CSc2nc(C)cc(C)n2)ccc1O 1.56%, Cc1cc(NC(=O)COn2nnc3ccccc32)no1 1.15%, CCCn1c(SCC(=O)N2CCc3ccccc32)nnc1-c1ccncc1 5.11%, CCN(CC)S(=O)(=O)c1ccc2nc(COC(=O)c3n[nH]c4ccccc34)[nH]c2c1 3.42%, CC(=O)Nc1cc(C(=O)O)ccc1S(=O)(=O)c1ccc(Cl)cc1 -0.3%, O=C(NCCN1CCOCC1)c1ccc2c(c1)ncn2C1CCCC1 2.62%, CCOC(=O)c1c(CN2CCOCC2)n(-c2ccccc2)c2ccc(O)cc12 4.31%, CCCOc1ccc(NC(=O)C2CCCNC2=O)cc1 (stereo not drawn) 0.055%, CN(C(=O)c1ccccn1)c1nnc(-c2ccccn2)s1 4.35%, Cn1c(SCC(=O)N2CCOCC2)nnc1-c1ccc(NC(=O)c2ccccc2F)cc1 -2.64%, Cn1c(=O)cc(SCC(=O)N2CCN(C(=O)c3ccco3)CC2)c2ccccc21 2.19%, CCCS(=O)(=O)N1CCCC(C(=O)NCCN2CCCCC2C)C1 (stereo not drawn) 3.97%, CCN(C(=O)CSc1ncn[nH]1)c1cccc2ccccc12 5.46%, CSc1ccc(Cl)c(C(=O)OCC(=O)N2CC(C)OC(C)C2)c1 (stereo not drawn) -10.2%
